Results filed as inconclusive are left out. Active and inactive are the calls of the source. The call rests on the fitted dose curve; in most records, active means well fitted inhibition curve with a large enough effect; inconclusive means small, poorly fitted or top-dose-only effect; inactive means flat fitted curve, though single readings scatter. Where a SMILES comes first, the peptide text is derived from it. [ ]: non-standard residue; d: D form. PhLac = O=C(O)[CH](O)Cc1ccccc1; NMeV = CN[CH](C(=O)O)C(C)C
How the values were obtained:
CRL-7250 = normal cell line; assay: Cytotoxic Profiling of Annotated Libraries Using Quantitative High-Throughput Screening (AID 1296008); details: Five cell lines viability, CellTiter-Glo ATP luminescence, 48-72 h; max response: active compounds read low; on max response: on the % scale 0 is the no-effect control and ±100 the full control effect
In short: (§1)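 Cytotoxicity was measured as CellTiter-Glo ATP luminescence, read after 10 min at room temperature. Compound treatment of the cells lasted 48 or 72 hr at 37 degrees Celsius in a qHTS format.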

HEK293 = assay: as above; details: Five cell lines viability, CellTiter-Glo ATP luminescence, 48-72 h; max response: active compounds read low
In short: as §1

HaCat = assay: as above; details: Five cell lines viability, CellTiter-Glo ATP luminescence, 48-72 h; max response: active compounds read low
In short: as §1

KB-3-1 = assay: as above; details: Five cell lines viability, CellTiter-Glo ATP luminescence, 48-72 h; max response: active compounds read low
In short: as §1

NIH3T3 = assay: as above; details: Five cell lines viability, CellTiter-Glo ATP luminescence, 48-72 h; max response: active compounds read low
In short: as §1

HEK293T = assay: qHTS assay to identify novel small-molecules to repurpose for Merkel cell carcinoma treatment (AID 1296009); details: MCC and control cell lines, CellTiter-Glo viability, 72 h; series mostly up to 44.8 µM
In short: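 After compound transfer in DMSO, plates were kept 72 hr at 37 degree celsius. Luminescent ATP signal from CellTiter-Glo served as viability measure, normalized against DMSO and no-cell controls.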
Further: nearly all actives have a fitted effect of over 60% in size.

COc1ccc([C@@H]2N[C@H](C(=O)O)Cc3c2[nH]c2ccccc32)cc1CN1CCN(c2ccccc2F)CC1
inactive: max response (CRL-7250) -3.7% | outcome (HEK293) | max response (HaCat) 1.36% | max response (KB-3-1) -4.47% | outcome (NIH3T3) | Potency (HEK293T)

CC(C)C(=O)c1cn(CC(=O)COc2ccc(Oc3ccccc3)cc2)c2ccc(C(=O)O)cc12
inactive: max response (CRL-7250) 3.02% | outcome (HEK293) | max response (HaCat) -4.02% | max response (KB-3-1) -0.497% | max response (NIH3T3) -1.24% | Potency (HEK293T)

COc1cc(-c2cccc(O)c2)cc2c1OCO2
inactive: max response (CRL-7250) -4.5% | outcome (HEK293) | max response (HaCat) 0.342% | outcome (KB-3-1) | outcome (NIH3T3) | Potency (HEK293T)

CC[C@H](C)/C=C(C)/C=C/C(=O)Cc1cc(O)c(C)c(O)c1C=O
inactive: max response (CRL-7250) -3.98% | outcome (HEK293) | max response (HaCat) 4.71% | max response (KB-3-1) 7.23% | max response (NIH3T3) 3.96% | Potency (HEK293T)

C=CC(C)(O)CC/C=C(\C)C(=O)OCC1OC(OC2CCC3(C)C(CCC4(C)C3CC=C3C5CC(C)(C)C(O)CC5(C(=O)O)CCC34C)C2(C)C)C(O)C(OC2OC(CO)C(O)C(OC3OC(CO)C(O)C(OC4OC(COC5OC(CO)C(O)C(O)C5O)C(O)C(O)C4O)C3O)C2O)C1O (centres undefined)
inactive: max response (CRL-7250) -1.92% | outcome (HEK293) | max response (HaCat) 2.14% | outcome (KB-3-1) | outcome (NIH3T3) | outcome (HEK293T) inactive [at 9.27 µM]

Cc1c(CN(C)C(=O)/C=C/c2cnc3c(c2)CCC(=O)N3)oc2ccccc12
inactive: outcome (CRL-7250) | outcome (HEK293) | max response (HaCat) 1.29% | max response (KB-3-1) 9.61% | max response (NIH3T3) -2.06% | Potency (HEK293T)

CC(C)C(C(=O)N1CCCC1C(=O)O)N(C)C(=O)C(O)Cc1ccccc1 (centres undefined) (H-[PhLac]-[NMeV]-Pro-OH; configuration not given here)
inactive: outcome (CRL-7250) | outcome (HEK293) | max response (HaCat) -7.13% | outcome (KB-3-1) | max response (NIH3T3) -4.85% | Potency (HEK293T)

C=C1CCC2C(C)(COC3OC(COC(=O)CC(=O)O)C(O)C(O)C3O)CCCC2(C)C1CCC1=CCOC1=O (centres undefined)
inactive: outcome (CRL-7250) | outcome (HEK293) | max response (HaCat) -2.95% | outcome (KB-3-1) | outcome (NIH3T3) | Potency (HEK293T)

C[C@@H]1CC[C@]2(C(=O)O)CC[C@]3(C(=O)O)C(=CCC4[C@@]5(C)CC[C@H](O[C@@H]6O[C@@H](C)[C@H](O[C@@H]7O[C@H](CO)[C@@H](O)[C@H](O)[C@H]7O)[C@@H](O)[C@H]6O)C(C)(C)C5CC[C@]43C)C2[C@H]1C (some centres undefined)
inactive: max response (CRL-7250) 0.369% | outcome (HEK293) | max response (HaCat) -0.856% | outcome (KB-3-1) | outcome (NIH3T3) | Potency (HEK293T)

CC1=CCC2C(C)(CO)CCCC2(C)C1CC12OC1C(O)C(CO)=CC2O (centres undefined)
inactive: max response (CRL-7250) 4.27% | outcome (HEK293) | max response (HaCat) -8.88% | outcome (KB-3-1) | outcome (NIH3T3) | Potency (HEK293T)

OCC1OC(Oc2cc(O)c3c(c2)OC(c2ccc(O)cc2)C(O)C3)C(O)C1O (centres undefined)
inactive: max response (CRL-7250) -1.28% | outcome (HEK293) | max response (HaCat) -8.75% | max response (KB-3-1) 9.04% | max response (NIH3T3) 2.06% | Potency (HEK293T)

C=C(C)C1CC2(CO)C(=CC1=O)CCC(O)C2C (centres undefined)
inactive: max response (CRL-7250) 3.39% | outcome (HEK293) | max response (HaCat) -2.77% | max response (KB-3-1) 4.67% | outcome (NIH3T3) | Potency (HEK293T)

CNC(=O)c1ccc2cc([C@@]3(O)CCn4cncc43)ccc2c1
inactive: outcome (CRL-7250) | outcome (HEK293) | max response (HaCat) 4.91% | outcome (KB-3-1) | outcome (NIH3T3) | Potency (HEK293T)

O=C1NCc2nc3ccccc3c(=O)n2C1Cc1c[nH]c2ccccc12 (centres undefined)
inactive: max response (CRL-7250) -3.24% | outcome (HEK293) | max response (HaCat) 1.57% | max response (KB-3-1) 3.31% | outcome (NIH3T3) | Potency (HEK293T)

CC1(C)CC[C@]2(C(=O)O)CC[C@]3(C)C(=CCC4[C@@]5(C)CC[C@H](O[C@@H]6O[C@H](C(=O)O)[C@@H](O)[C@H](O)[C@H]6O)C(C)(CO)C5CC[C@]43C)C2C1 (some centres undefined)
inactive: max response (CRL-7250) 4.13% | outcome (HEK293) | max response (HaCat) -0.619% | outcome (KB-3-1) | max response (NIH3T3) -4.92% | Potency (HEK293T)

CC(=O)O[C@@]1(C)C[C@@H](O)[C@]2(O)C=CO[C@@H](O[C@@H]3O[C@H](CO)[C@@H](O)[C@H](O)[C@H]3O)[C@@H]21
inactive: max response (CRL-7250) -0.355% | outcome (HEK293) | max response (HaCat) 3.46% | outcome (KB-3-1) | outcome (NIH3T3) | Potency (HEK293T)

C=CCc1ccc(O[C@@H]2O[C@H](CO[C@@H]3O[C@@H](C)[C@H](O)[C@@H](O)[C@H]3O)[C@@H](O)[C@H](O)[C@H]2O)cc1
inactive: max response (CRL-7250) -0.302% | outcome (HEK293) | max response (HaCat) 4.55% | max response (KB-3-1) 2.9% | outcome (NIH3T3) | Potency (HEK293T)

COC(=O)C1(Cc2ccc(O)cc2)OC(=O)C(OC)=C1c1ccc(O)cc1 (centres undefined)
inactive: max response (CRL-7250) -4.87% | outcome (HEK293) | max response (HaCat) -3.39% | outcome (KB-3-1) | outcome (NIH3T3) | Potency (HEK293T)

O=C(/C=C/c1ccccc1)OCC1=CC[C@@H]2C(C(=O)O)=CO[C@@H](O[C@@H]3O[C@H](CO)[C@@H](O)[C@H](O)[C@H]3O)[C@H]12
inactive: outcome (CRL-7250) | outcome (HEK293) | max response (HaCat) 0.992% | outcome (KB-3-1) | outcome (NIH3T3) | Potency (HEK293T)

From PubChem BioAssay (NCATS)
